# Several values for one entry are separate records, joined by “and”; a condition that tells them apart may be missing. Identical values can stand only once. Over roughly 5,300 compounds, “PER2::LUC luminescence relative to vehicle control” has its median near 0.96; the highest 2% begin near 1.3. Many of the other results were omitted from the sample, so the highest values are more common in it than they were.
# Test system: mPer2Luc MEF
# Assay: PER2::LUC luminescence relative to vehicle control (fold of vehicle); higher = higher PER2::LUC reporter signal
# Conditions: 10 µM
# How it was run: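 Each value gives PER2::LUC luminescence as fold of vehicle control, measured with the ONE-Glo luciferase assay system in mouse embryonic fibroblasts carrying the mPer2Luc reporter. Cells grown in DMEM with 10% FBS at 37 °C and 5% CO2 were seeded at ~3000 per well in 384-well plates. Library compounds were added at 10 μM 48 h later, and readings were taken 24 h and 30 h after treatment.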
SMILES,PER2::LUC luminescence (time after treatment 24 h),PER2::LUC luminescence (time after treatment 30 h)
Nc1nc2ccc(OC(F)(F)F)cc2s1,1.26 and 0.999,1.5 and 1.06
FC(F)(F)c1ccc(CNc2ccc(Cc3c[nH]c4ncc(Cl)cc34)cn2)cc1,0.83,0.83
O=c1oc2cc(O)ccc2c2oc3cc(O)ccc3c12,1.06,1.13
CC(C)c1onc(-c2c(Cl)cccc2Cl)c1COc1ccc(/C=C/c2cccc(C(=O)O)c2)c(Cl)c1,1.86,2.03
NC1(C(=O)O)CCc2cc(P(=O)(O)O)ccc21 (racemic),1.03,1.01
CC(Nc1ccc(-c2nn[nH]n2)cc1)C(=O)O (racemic),0.971,0.96
c1ccc2[nH]ncc2c1,0.963,0.985
C=CCn1c(=O)c2c(nc(-c3ccccc3)n2C)n(C)c1=O,0.98,0.951
Cc1nc2ccccc2n1Cc1ccc(Cl)cc1,0.361,0.307
CC(C)c1noc(C2CCN(c3ncnc(Nc4ccc(S(C)(=O)=O)cc4F)c3[N+](=O)[O-])CC2)n1,0.972,0.789
CC(=O)OC[C@@]1(O)C[C@@]23CC[C@@H]4c5ccoc5CC[C@@]4(C)[C@@H]2CC[C@@H]1C3,1.05,1.06
CCN(CC)CCOc1ccc(C(=C(Cl)c2ccccc2)c2ccccc2)cc1,0.934 and 0.704,1.73 and 0.773
c1ccc(-c2ccc(C(c3ccccc3)n3ccnc3)cc2)cc1 (centres undefined),1.45,1.32
O=C(Nc1ccc(Cl)cc1)c1cc(Br)ccc1O,0.822,0.728
CCCCCCCC/C=C/CCCCCCCCOP(=O)([O-])OCC[N+](C)(C)C,1.02,0.935
Nc1n[n+]([O-])c2ccccc2[n+]1[O-],1.36,1.15
Oc1cc(O)cc(/C=C/c2ccc(O)c(O)c2)c1,1.15,1.09
CCOc1ccc(-n2c(C(C)N(Cc3cccnc3)C(=O)Cc3ccc(OC(F)(F)F)cc3)nc3ncccc3c2=O)cc1 (centres undefined),0.97,0.944
COc1ccc(-c2coc3cc(O)ccc3c2=O)c(OC)c1,1.02,1.05
NC(=O)c1cccc(-c2cccc(OC(=O)NC3CCCCC3)c2)c1,1.27,1.36
O=C(O)/C=C/c1ccc(O)c(O)c1/C(=C\c1ccc(O)c(O)c1)C(=O)O,1.15,1.02
O=C(/C=C/c1ccccc1)c1ccc(O)cc1,1.33,1.48
CCCOc1ccc(C(=O)OCCN(CC)CC)cc1N,1.03,0.962

SMILES,PER2::LUC luminescence (time after treatment 24 h),PER2::LUC luminescence (time after treatment 30 h)
Nc1ccc(S(=O)(=O)NCCc2ccccc2)cc1,1.03,1
COc1ccc([C@@H]2CC(=O)c3c(O)cc(OC4O[C@H](CO[C@H]5O[C@@H](C)[C@@H](O)[C@@H](O)[C@H]5O)[C@H](O)[C@H](O)[C@H]4O)cc3O2)cc1O (some centres undefined),1.02,1.03
CCN1CCC[C@H]1CNC(=O)c1c(O)c(Cl)cc(Cl)c1OC,1.14 and 1.02,0.977 and 0.877
C[C@@H]1O[C@@H](OC[C@H]2O[C@@H](Oc3cc(O)c4c(=O)cc(-c5ccc(O)cc5)oc4c3)[C@H](O)[C@@H](O)[C@@H]2O)[C@H](O)[C@H](O)[C@H]1O,0.948,0.927
CC(=O)c1ccc2c(c1)C1C=CCC1C(c1cc3c(cc1Br)OCO3)N2 (centres undefined),1.02,0.942
CN1CCCN=C1/C=C/c1cccs1,1.2 and 1.03,0.92 and 1.16
O=c1cc(-c2ccccc2)oc2cc(O)c(O)c(O)c12,1.13,1.1
C/C(O)=C(\C#N)C(=O)Nc1ccc(C(F)(F)F)cc1,1.32 and 1.08,1.56 and 1.07
O=C(Nc1ccc(C(=O)O)c(O)c1)c1ccccc1,1.03,1.13
O=C1NC(=O)/C(=C/c2cccc(C(F)(F)F)c2)S1,1.02,1.06
Cc1c2c(c(O)c3c(O)cccc13)C(=O)O[C@@H]2[C@@H]1[C@H](O)C(=O)C(C(N)=O)=C(O)[C@H]1N(C)C [Alpha-APO-OXYTETRACYCLINE],0.979,0.958
c1ccc(Cc2nc3ccccc3[nH]2)cc1,1.17,0.971
COc1cc(-c2nc3ccccc3s2)ccc1O,1.37,1.5
O=C[C@H](O)[C@H]1OC(=O)[C@@H](O)[C@H]1O,1.14,0.922
NCCOCCOCCNC(=O)Cc1ccc(Nc2nc(NCc3ccc(F)cc3)nc(NCC3CCCCC3)n2)cc1,1.09,1.03
CC1=CC[C@@]2(C)CC[C@@](O)(C(C)C)[C@@H]2[C@@H](OC(=O)c2ccc(O)cc2)C1,1.08,1.15
CC(C)(C)c1nc2c3cc[nH]c(=O)c3c3cc(F)ccc3c2[nH]1,0.802,0.906
N[C@H](CCC(=O)O)C(=O)O,1.1,1.01
COCc1c(C(C)C)nc(C(C)C)c(/C=C/[C@@H](O)C[C@@H](O)CC(=O)O)c1-c1ccc(F)cc1,0.305,0.274
CC(C(=O)O[C@]12CCC[C@H](CC1)N2C)c1ccc(Br)cc1 (some centres undefined),0.821,0.934
FC(F)(F)c1ccccc1-n1ccnc1,0.975,0.907
NS(=O)(=O)C#Cc1ccccc1,1.18,0.903
OC1c2ccccc2N=C2CCCN21 (centres undefined),0.854,0.868

SMILES,PER2::LUC luminescence (time after treatment 24 h),PER2::LUC luminescence (time after treatment 30 h)
CCOC(=O)C1=Cc2ccc(C(F)(F)C(F)(F)F)cc2N=C(N)C1,1.07,1.05
Cc1c(OCC(F)(F)F)ccnc1C[S@@+]([O-])c1nc2ccccc2[nH]1,1.68 and 1.14,1.73 and 1.12
O=c1cc(-c2ccc(O)cc2)oc2cc(O)cc(O)c12,0.595,0.545
CCCCCCCCCCCCCC[C@@H](O)[C@@H](O)[C@@H](CO)NC(C)=O,1.07,1.04
O=c1cc(-c2ccccc2)oc2ccc(O)cc12,1.47,1.89
CC(C)(C)c1ccc(S(=O)(=O)Nc2ccc(-n3ccnc3)cc2)cc1,1.15,1.26
CC1(C)S[C@@H]2[C@H](NC(=O)C(C(=O)O)c3ccccc3)C(=O)N2[C@H]1C(=O)O (some centres undefined),1.05,1.03
COc1ccc(CNC(=O)Nc2ncc([N+](=O)[O-])s2)cc1,1.35,1.27
COc1ccc(/C=C/C(=O)c2cc(O)ccc2O)cc1,0.754,0.827
CCCCN(CCCC)S(=O)(=O)c1ccc(C(=O)O)cc1,0.899,1.04
Cc1ccc(O)c(N=Nc2ccccc2)n1,1.05,0.998
COc1ccc2c(=O)c(-c3ccc(O)cc3)coc2c1,1.39,1.62
CC(C)NC[C@@H](O)COc1ccc(CC(N)=O)cc1,1.01,0.958
C[C@@H]1C[C@H]2[C@@H]3C[C@H](F)C4=CC(=O)C(Cl)=C[C@]4(C)[C@@]3(F)[C@@H](O)C[C@]2(C)[C@@]1(O)C(=O)CO,0.765,0.857
CCOC(=O)c1ccc(O)cc1,1.06 and 0.859,1.02 and 0.79
O=C(NCc1nc2ccccc2c(=O)n1-c1ccc(F)cc1)Nc1ccc(Cl)c(C(F)(F)F)c1,1,0.929
CNC(=O)c1cc(Oc2ccc(NC(=O)Nc3ccc(Cl)c(C(F)(F)F)c3)cc2)ccn1,0.556 and 0.486,0.816 and 0.513
CCCCOc1ccc(C(=O)CCN2CCCCC2)cc1,0.957,1.41
COc1ccc2[nH]cc(CCNC(=O)C3CC3)c2c1,0.901,0.938
O=c1c(O)c(-c2ccc(O)c(O)c2)oc2cc(O)cc(O)c12,0.939 and 0.842,0.934 and 1
CCN1CCN(Cc2ccc(NC(=O)c3ccc(C)c(/C=C/c4cnc5[nH]ccc5c4OC)c3)cc2C(F)(F)F)CC1,0.349,0.394
O=C(Nc1ccc(C(O)(C(F)(F)F)C(F)(F)F)cc1)c1ccc(C(F)(F)F)cc1,0.687,0.47
CN1C(=O)N[C@H](Cc2c[nH]c3c(Cl)cccc23)C1=O,0.87,0.819

SMILES,PER2::LUC luminescence (time after treatment 24 h),PER2::LUC luminescence (time after treatment 30 h)
NCCCCCCCCCCNCCCN,0.962,0.892
O=C(O)c1ccc2cc(-c3ccc(O)c(C45CC6CC(CC(C6)C4)C5)c3)ccc2c1,1.59,1.63
CC(C)COC(=O)c1ccc(N)cc1,1.34,1.43
CC1(C)[C@@H](O)CC[C@]2(C)[C@H]3C(=O)C=C4[C@H]5C[C@@](C)(C(=O)O)CC[C@]5(C)CC[C@@]4(C)[C@]3(C)CC[C@@H]12,0.97,0.899
O=C(O)[C@@H]1C[C@H](CP(=O)(O)O)CCN1,1.03,0.992
CNC(=O)c1cc(Oc2ccc(NC(=O)c3cccc(C(F)(F)F)c3)cc2)ccn1,1.15,1.14
COc1cc2c3cc1Oc1c(OC)c(OC)cc4c1[C@@H](Cc1ccc(OC(=O)c5ccc([N+](=O)[O-])cc5)c(c1)Oc1ccc(cc1)C[C@@H]3N(C)CC2)N(C)CC4,0.754,0.76
COc1cc(O)c2c(=O)c(O)c(-c3ccccc3)oc2c1,0.99,1.06
C/C=C/C(=O)N1C(=O)OC[C@@H]1Cc1ccccc1,0.864,0.846
O=c1c(-c2ccc(O)cc2)coc2cc(O)cc(O)c12,1.07,1.06
O=C(/C=C/c1ccccc1)c1ccc(O)cc1O,1.21,1.43
O=C(O)[C@@]1(CCCCCCOc2ccc(Cl)cc2)CO1,0.936,1.01
O=c1c(O)c(-c2ccccc2O)oc2cc(O)cc(O)c12,0.983,0.996
NC(=O)C[n+]1cccc(C(=O)O)c1,1.18,1.08
COc1ccc(C2=N[C@@H](c3ccc(Cl)cc3)[C@@H](c3ccc(Cl)cc3)N2C(=O)N2CCNC(=O)C2)c(OC(C)C)c1 (racemic),0.971,0.948
O[C@H]1CCN2Cc3ccccc3N=C12,0.987,0.932
CCOc1ccc(C(=O)c2ccc(O)c(O)c2O)cc1,0.963,1.08
Cc1cc(OCc2nc(-c3ccccc3Cl)cs2)ccc1CCC(=O)O,1.11,1.28
O=c1cc(-c2ccccc2)oc2cccc(O)c12,1.25,1.42
COc1ccc(-c2cc(=O)c3c(O)cc(OC)cc3o2)cc1,1.29,1.46
O=C(O)CCc1c(C(=O)O)[nH]c2cc(Cl)cc(Cl)c12,1.03,0.901
CC1(O)CCC(C(C)(C)O)CC1 (centres undefined),0.901 and 0.99,0.986 and 0.688
COc1ccc2c(c1)OCc1c-2oc2cc(OC)ccc12,1.52,1.8

# Source: the supplement of paper PMC9334596
